Records with an inconclusive call do not appear. Calls of active or inactive are those of the source. Calls come from the whole dose curve; as a rule, active = well fitted cell-killing curve with a large enough effect; inconclusive = small, poorly fitted or top-dose-only effect, or effect the other way; inactive = no such curve, though single readings can be large or run the other way. Starred links: 1 amine or outer side, 2 acyl side, 3 side chain; linkers in the order of their positions; H or OH if unused. Positions of bridges follow the written chain, without caps; N, C: chain ends. Non-standard residues stand in square brackets, D forms with d. Residues, ends and D or L forms follow the SMILES beside them. Chains are numbered I, II in the order given. Actinocin(9to1) = Cc1c2oc3c(C)ccc(C(=O)[*:1])c3nc-2c(C(=O)[*:2])c(N)c1=O; NMeV = CN[CH](C(=O)O)C(C)C; Sar = CNCC(=O)O
assay: Quantitative High-Throughput drug screen in 47 multiple myeloma cell lines against the NCATS MIPE library collection: L363_DSMZ cell viability assay (AID 1918984); conditions: L363 myeloma viability, CellTiter-Glo ATP luminescence, 48 h; series mostly up to 45.8 µM; viability (% of control): at the top concentration; note: nearly all actives have a fitted effect of over 40% in size
Text: PI: Beverly A. Mock Ph.D.
Laboratory of Cancer Biology and Genetics,
Center for Cancer Research, National Cancer Institute,
National Institute of Health, Bethesda, Maryland
Drug resistance and disease progression are common in multiple myeloma (MM) patients, underscoring the need for new therapeutic combinations. […] We hypothesized that effective combinations would reduce MYC expression and enhance p16 activity. […] These preclinical data identify potentially useful drug combinations for evaluation in drug-resistant MM and reveal potential mechanisms of combined drug sensitivity.
Described herein is the primary MIPE qHTS used to cherrypick compounds. Validated compounds were then further tested for potential synergistic activiy.
[1] Peat TJ, Gaikwad SM, Dubois W, Gyabaah-Kessie N, Zhang S, Gorjifard S, Phyo Z, Andres M, Hughitt VK, Simpson RM, Miller MA, Girvin AT, Taylor A, Williams D, D'Antonio N, Zhang Y, Rajagopalan A, Flietner E, Wilson K, Zhang X, Shinn P, Klumpp-Thomas C, McKnight C, Itkin Z, Chen L, Kazandijian D, Zhang J, Michalowski AM, Simmons JK, Keats J, Thomas CJ, Mock BA. Drug combinations identified by high-throughput screening promote cell cycle transition and upregulate Smad pathways in myeloma. Cancer Lett. 2023 Aug 1;568:216284. doi: 10.1016/j.canlet.2023.216284. Epub 2023 Jun 24. PMID: 37356470; PMCID: PMC10408729.
SEQUENCE No. (e.g., 1, 2, 3, etc.); […] (e.g., Cells, Incubation, Reagent, etc.); VALUE and DESCRIPTION.
1; Cells; 5 uL; white, solid bottom 1536-well Greiner assay plate.
2; Compounds; 23 nL; Kalypsis pin tool (Wako USA) equipped with a 1536-well pin head to transfer to the assay plates.
3; Incubation; 48 hours; 37C incubation.
4; Reagent;5uL; CellTiter Glo (Promega).
5; Detector; 425V; Luminescence; Viewlux PerkinElmer.
NOTES (numbers refer to Sequence numbers above)
1. The cell-based screening methods employed in this study were like those previously published. Briefly, the corresponding myeloma cell lines were screened in 1,536-well plates with 500 cells, 5-uL per well for inhibition of cell viability (assessed by measuring ATP levels with CellTiterGlo).
2. NCATS MIPE 4.0 library of approved and investigational drugs were added using the Kalypsis pin tool. Wells treated with DMSO only for 100% viability and media only for 0% viability were used as controls.
3. The assay plates were covered and incubated for 48 hours in a 37C, 5% CO2 incubator with controlled humidity.
4. After 48 hours, CellTilter-GloTM luminescent substrate mix (Promega) reagent was added to the assay plate and plates we incubated for 5 min at room temperature.
5. Signal was measured as median relative luminescence units on a ViewLux (PerkinElmer) multiplate reader.
[1] Heske CM, Davis MI, Baumgart JT, Wilson K, Gormally MV, Chen L, Zhang X, Ceribelli M, Duveau DY, Guha R, Ferrer M, Arnaldez FI, Ji J, Tran HL, Zhang Y, Mendoza A, Helman LJ, Thomas CJ. Matrix Screen Identifies Synergistic Combination of PARP Inhibitors and Nicotinamide Phosphoribosyltransferase (NAMPT) Inhibitors in Ewing Sarcoma. Clin Cancer Res. 2017 Dec 1;23(23):7301-7311. doi: 10.1158/1078-0432.CCR-17-1121. Epub 2017 Sep 12. PMID: 28899971; PMCID: PMC6636827.
Potency is the fitted concentration of half-maximal effect.

Q: For COc1cc(C(=O)NC2CCN(C)CC2)ccc1Nc1ncc2c(n1)N(C1CCCC1)CCC(=O)N2C(C)C, which Potency is on record?
A: The Potency was 16600 nM (active).

Q: With CC(C)C[C@H](NC(=O)CNC(=O)c1cc(Cl)ccc1Cl)B1OC(=O)CC(CC(=O)O)(C(=O)O)O1 (stereo not given in full) as the compound, how does the Potency read?
A: Its Potency is 83.3 nM (active).

Q: For O=C(NC1CC1)c1cccc(-c2ccc3c(NC(=O)C4CC4)n[nH]c3c2)c1, which “viability (% of control)” value is on record?
A: Its value is 110% (inactive).

Q: With CC[C@H]1OC(=O)[C@H](C)[C@@H](O[C@H]2C[C@@](C)(OC)[C@@H](O)[C@H](C)O2)[C@H](C)[C@@H](O[C@@H]2O[C@@H](C)C[C@H](N(C)C)[C@@H]2O)[C@](C)(O)C[C@@H](C)C(=O)[C@H](C)[C@@H](O)[C@]1(C)O as the compound, how does the “viability (% of control)” value read?
A: Its value is 75.8% (inactive).

Q: Which “viability (% of control)” value does the source give for N#CC(=C(O)c1ccc(Cl)cc1Cl)c1nc2cc(Cl)ccc2c(=O)[nH]1 here?
A: Its value is 91.7% (inactive).

Q: Which Potency does the source give for N#Cc1c(NC(=O)c2cccc3ccccc23)sc2c1CCCC2 here?
A: Its Potency is 296 nM (active).

Q: Which “viability (% of control)” value does the source give for Oc1ccc([C@@H]2Oc3ccc(O)cc3[C@@H]3CCC[C@@H]32)cc1 here?
A: Its value is 85.2% (inactive).

Q: With CC(C)Oc1ccc(C(=O)N[C@H](CNC(=O)CN(C)C)Cc2ccc(-c3cn4cccc([C@H](C)O)c4n3)cc2)cc1Cl as the compound, how does the Potency read?
A: The Potency was 83.3 nM (active).

Q: With NC(=O)c1ncn([C@@H]2O[C@H](CO)[C@@H](O)[C@@H]2O)c1O as the compound, how does the “viability (% of control)” value read?
A: The value was 104% (inactive).

Q: Which Potency does the source give for Cn1c(Nc2ccc(C(F)(F)F)cc2)nc2cc(Oc3ccnc(-c4ncc(C(F)(F)F)[nH]4)c3)ccc21 here?
A: Its Potency is 16600 nM (active).

Q: For COc1cccc2c1C(=O)c1c(O)c3c(c(O)c1C2=O)C[C@@](O)(C(=O)CO)C[C@H]3O[C@H]1C[C@H](N)[C@H](O)[C@H](C)O1, which Potency is on record?
A: Its Potency is 743 nM (active).

Q: With CCCCOc1ccc(C(=O)Nc2ccc(F)cc2F)cc1 as the compound, how does the “viability (% of control)” value read?
A: The value was 69% (inactive).

Q: For Cc1c2oc3c(C)ccc(C(=O)NC4C(=O)NC(C(C)C)C(=O)N5CCCC5C(=O)N(C)CC(=O)N(C)C(C(C)C)C(=O)OC4C)c3nc-2c(C(=O)NC2C(=O)NC(C(C)C)C(=O)N3CCCC3C(=O)N(C)CC(=O)N(C)C(C(C)C)C(=O)OC2C)c(N)c1=O (stereo not given) (I: TVP[Sar][NMeV] / II: TVP[Sar][NMeV]; ester I:1-I:C, II:1-II:C; linker I:N-II:N via Actinocin(9to1); configuration not given here), which “viability (% of control)” value is on record?
A: Its value is 1.92% (inactive).

Q: With COc1cc(OC)c(C=CS(=O)(=O)Cc2ccc(OC)c(NCC(=O)O)c2)c(OC)c1 as the compound, how does the Potency read?
A: Its Potency is 46.9 nM (active).

Q: For C=CC[C@@H]1C=C(C)C[C@H](C)C[C@H](OC)[C@H]2O[C@@](O)(C(=O)C(=O)N3CCCC[C@H]3C(=O)O[C@H](C(C)=C[C@@H]3CC[C@H](O)[C@H](OC)C3)[C@@H](C)[C@@H](O)CC1=O)[C@@H](C)C[C@@H]2OC, which Potency is on record?
A: Its Potency is 1180 nM (active).

Q: Which Potency does the source give for Cc1[nH]c(C=C2C(=O)Nc3ccccc32)c(C)c1CCC(=O)O here?
A: Its Potency is 9350 nM (active).

Q: For CCCCCCCCCCCCCCCC(=O)OC[C@@H](NC(=O)C(Cl)Cl)[C@H](O)c1ccc([N+](=O)[O-])cc1, which “viability (% of control)” value is on record?
A: Its value is 95.7% (inactive).

Q: For O=C1CSC(=O)N1C(CCc1ccncc1)COc1ccc(-c2cccc([N+](=O)[O-])c2)cc1 (stereo not given), which “viability (% of control)” value is on record?
A: The value was 99.7% (inactive).

Q: With CC(Oc1ccc(O)cc1)(P(=O)(O)O)P(=O)(O)O as the compound, how does the “viability (% of control)” value read?
A: The value was 82.2% (inactive).

Q: For NC1=N[C@H]2[C@H](CS[C@H]2CCCCC(=O)O)N1, which “viability (% of control)” value is on record?
A: Its value is 87.6% [at 23.2 µM] (inactive).

Q: Which Potency does the source give for COc1ccc(C[C@@H](C)[C@@H](C)Cc2ccc(OC)c(OC)c2)cc1OC here?
A: Its Potency is 166 nM (active).

Q: Which “viability (% of control)” value does the source give for CC(=O)O[C@H]1C[C@@H]2CC[C@H]3[C@H]4C[C@H]([N+]5(C)CCCCC5)[C@@H](OC(C)=O)[C@@]4(C)CC[C@@H]3[C@@]2(C)C[C@H]1[N+]1(C)CCCCC1 here?
A: Its value is 106% (inactive).

Q: Which “viability (% of control)” value does the source give for O=C(Nc1cccc(Nc2ncc(Br)c(NCCc3cnc[nH]3)n2)c1)N1CCCC1 here?
A: The value was 118% (inactive).

Q: With NC(=O)Nc1cc(-c2ccc(CN3CCOCC3)cc2)sc1C(N)=O as the compound, how does the Potency read?
A: The Potency was 5900 nM (active).

Q: Which “viability (% of control)” value does the source give for C[C@H](CCC(=O)O)[C@H]1CCC2C3C[C@H](O)[C@@H]4C[C@H](O)CC[C@]4(C)C3CC[C@@]21C (stereo not given in full) here?
A: Its value is 134% (inactive).

Q: For COc1ccc(Nc2cc(-c3cnc(N)nc3)nc(N3CCOCC3)n2)cn1, which Potency is on record?
A: The Potency was 526 nM (active).

Q: With COc1cc(C)c(Sc2cnc(NC(=O)c3ccc(CNC(C)C(C)(C)C)cc3)s2)cc1C(=O)N1CCN(C(C)=O)CC1 (stereo not given) as the compound, how does the Potency read?
A: The Potency was 2960 nM (active).

Q: Which Potency does the source give for CCc1cnn2c(NCc3ccc[n+]([O-])c3)cc(N3CCCC[C@@H]3CCO)nc12 here?
A: The Potency was 23.5 nM (active).

Q: With CNC(=O)c1ccc(Nc2cc(Nc3ccccc3S(=O)(=O)C(C)C)c3cc[nH]c3n2)nc1 as the compound, how does the Potency read?
A: Its Potency is 2350 nM (active).

Q: Which “viability (% of control)” value does the source give for Cc1ccc(O)c(C(CCN(C(C)C)C(C)C)c2ccccc2)c1 (stereo not given) here?
A: Its value is 137% (inactive).

Q: Which Potency does the source give for COc1cc(O)c2c(c1)C1OC1C[C@H](O)[C@H](O)C(=O)C=CC[C@H](C)OC2=O (stereo not given in full) here?
A: The Potency was 2350 nM (active).

Q: Which Potency does the source give for CCOC(=O)N1CCN([N+]([O-])=NOc2ccc([N+](=O)[O-])cc2C#N)CC1 here?
A: Its Potency is 590 nM (active).

Q: Which Potency does the source give for Cn1cc(-c2cnn3c(N)c(Br)c([C@H]4CCCNC4)nc23)cn1 here?
A: The Potency was 59 nM (active).

Q: For C[C@H]1O[C@H](O[C@H]2[C@H](O)[C@@H](O)[C@@H](O[C@H]3[C@H](O)[C@@H](O)C(O)O[C@H]3CO)O[C@H]2CO)[C@H](O)[C@@H](O)[C@H]1N[C@H]1C=C(CO)[C@@H](O)[C@H](O)[C@@H]1O (stereo not given in full), which Potency is on record?
A: Its Potency is 20900 nM (active).

Q: Which “viability (% of control)” value does the source give for CCCCCCCCCCCCc1ccc(S(=O)(=O)Nc2nncs2)cc1 here?
A: The value was 145% (inactive).

Q: For CCN(CC)Cc1ccc2cc(COC(=O)Nc3ccc(C(=O)NO)cc3)ccc2c1, which Potency is on record?
A: The Potency was 372 nM (active).

Q: With CO[C@@H]1[C@@H](O)[C@H](O)[C@@H](n2c3c(Cl)cccc3c3c4c(c5c6cccc(Cl)c6[nH]c5c32)C(=O)NC4=O)O[C@@H]1CO as the compound, how does the Potency read?
A: Its Potency is 1050 nM (active).

Q: With CC(C)(O)Cn1c(NC(=O)c2ccc(-c3cn[nH]c3)s2)nc2cc(CN3CCOCC3)ccc21 as the compound, how does the Potency read?
A: The Potency was 662 nM (active).

Q: With Nc1ccc(C(=O)Nc2cccc(-c3nc(N4CCOCC4)c4oc5ncccc5c4n3)c2)cn1 as the compound, how does the Potency read?
A: The Potency was 1180 nM (active).

Q: With C[C@H](NC(=O)Cc1cc(F)cc(F)c1)C(=O)N[C@H](C(=O)OC(C)(C)C)c1ccccc1 as the compound, how does the “viability (% of control)” value read?
A: The value was 105% (inactive).
